Bioassay records (PubChem)
TexasRed fluor – alters Texas Red total fluorescence, flagging assay interference; actives 0.29% (n = 280,000); Potency, µM (top dose mostly 106 µM), without a hit: top-dose fluorescence change, negative = quenching; TRb/SRC2 Texas Red total fluorescence interference; active = well fitted curve in either direction with a large enough effect; inconclusive = small, poorly fitted or top-dose-only effect; note: potency is the fitted concentration of half-maximal effect
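Flags fluorescent or light-absorbing compounds by total fluorescence, S + 2P, at 555 nm excitation and 632 nm emission. Mixture: 20 nM Texas Red SRC2 peptide, 0.6 uM human TRb LBD, 1 uM T3, 5% DMSO; compound exposure 5 h at ambient temperature.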
Tau FP inhib – tau fibrillization inhibition (FP); P10636; K18 P301L tau heparin fibrillization, Alexa594 FP, 6 h; Potency, µM (doses to about 57.7 µM), inactives show at the highest dose activity, negative = inhibition, actives largely listed as inhibitors; actives 0.39% (n = 280,000); AID 1468; note: potency is the fitted concentration of half-maximal effect; nearly all actives have a fitted effect of over 55% in size
Target sequence (P10636 561-689 P618L limits assumed): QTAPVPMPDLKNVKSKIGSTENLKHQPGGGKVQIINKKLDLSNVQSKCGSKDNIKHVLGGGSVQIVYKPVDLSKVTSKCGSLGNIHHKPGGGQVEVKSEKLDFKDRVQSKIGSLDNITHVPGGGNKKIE
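Heparin (20 uM) drove fibril formation of recombinant tau K18 P301L, 15 uM unlabeled with 0.24 uM Alexa 594 label, for 6 hr at 37 C in 100 mM sodium acetate pH 7. Fluorescence polarization (555/632 nm) read 1 hr after 30 uM ThT.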
PNC assembly inh – perinucleolar compartment assembly inhibition; PC3M PTB-GFP, PNC prevalence imaging, 16 h; stronger effect = lower value; activity change (PNC), negative = inhibition, % at 10 µM; actives 3.1% (n = 140,000);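 active = readout at or below -70, meaning at least 70% loss of cells showing the perinucleolar compartment, a nuclear body marking cancer cells; inconclusive = readout between -30 and a set limit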;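 note: plate controls were DMSO wells for no effect and camptothecin positive control wells for full effect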
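Compounds are pinned in duplicate onto adhered PC3M cells stably expressing GFP-tagged PTB and incubated 16 h at 37 C. Cells are then fixed, nuclei stained with Hoechst, and PNC-positive cells counted.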
TRb-SRC2 inh – inhibitors of human thyroid hormone receptor beta-SRC2 interaction; AID 1469; Potency, µM (series often up to 106 µM), for inactives: at the highest dose activity change, negative = inhibition, usual class: inhibitors; P10828; actives 0.065% (n = 280,000); TRbeta-SRC2 peptide binding, fluorescence polarization; receptor liganded with 1 µM T3;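 note: potency is the fitted concentration of half-maximal effect; plate controls were bound peptide for no effect and peptide without receptor for full effect; nearly all actives have a fitted effect of over 50% in size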
Target sequence (P10828 whole entry, looked up): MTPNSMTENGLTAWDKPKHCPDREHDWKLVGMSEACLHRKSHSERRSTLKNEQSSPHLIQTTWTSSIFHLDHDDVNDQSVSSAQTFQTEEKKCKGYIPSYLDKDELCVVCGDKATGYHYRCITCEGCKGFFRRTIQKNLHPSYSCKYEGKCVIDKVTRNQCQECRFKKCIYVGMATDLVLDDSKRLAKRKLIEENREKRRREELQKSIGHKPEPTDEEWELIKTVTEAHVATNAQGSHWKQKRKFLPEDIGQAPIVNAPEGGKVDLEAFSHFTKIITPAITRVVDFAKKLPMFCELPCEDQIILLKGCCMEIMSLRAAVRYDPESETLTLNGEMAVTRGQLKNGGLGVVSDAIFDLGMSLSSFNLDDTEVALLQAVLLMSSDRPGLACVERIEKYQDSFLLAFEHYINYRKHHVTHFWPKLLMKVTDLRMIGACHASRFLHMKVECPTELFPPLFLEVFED
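TRb LBD 0.6 uM + Texas Red SRC2 peptide 20 nM, 1 uM T3, Tris buffer w/ 5% DMSO; compound pinned, 5 h RT; FP read ex 555/em 632; normalized to unbound and bound controls.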
Tau ThT inhib – blocks human tau fibril formation measured by thioflavin T. P10636. Potency, µM (highest dose often 57.4 µM), without a hit: at the top dose activity, negative = inhibition, actives largely listed as inhibitors. recombinant tau K18 P301L, heparin-induced fibrillization, ThT fluorescence. actives 2.1% (n = 270,000); note: potency is the fitted concentration of half-maximal effect; nearly all actives have a fitted effect of over 55% in size
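Using a mix of unlabeled (15 uM) and Alexa 594-labeled (0.24 uM) tau K18 P301L, heparin-triggered fibrillization over 6 hr at 37 C was scored by ThT fluorescence.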
Tau fluor cs – counter-screen for tau fibril formation inhibitors | tau K18 P301L (four-repeat tau fragment) Alexa594 fluorescence, heparin fibrillization | Potency, µM (titrated, usually from 57.7 µM), for the others: at the highest dose activity change, negative = decrease | actives 0.93% (n = 280,000) | AID 1463; note: potency is the fitted concentration of half-maximal effect; nearly all actives have a fitted effect of over 55% in size
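Human K18 P301L tau (15 uM unlabeled plus 0.24 uM Alexa 594-labeled, final) in 100 mM sodium acetate pH 7 was mixed with compound and 20 uM heparin and incubated 6 hr at 37 C.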
The depositor's hits bear a star; u = inconclusive; x = no result shown; [ ] = dose if it differs, or a comment. This is a sample that favours compounds with a hit; in the whole collection about 4.6% have one here. Unless noted, calls come from the whole dose curve; as a rule, active = well fitted curve in the direction sought with a large enough effect; inconclusive = small, poorly fitted or top-dose-only effect, or another doubt; inactive = no such curve, though single readings can be large; an effect the other way counts as inactive or inconclusive. Unless noted, % is set by controls: 0 for no effect and ±100 for the full control effect.

SMILES	TexasRed fluor	Tau FP inhib	PNC assembly inh	TRb-SRC2 inh	Tau ThT inhib	Tau fluor cs
Cc1ccc(C(=O)Nc2cccc([N+](=O)[O-])c2)cc1S(=O)(=O)Nc1ccc(C(=O)O)cc1	-1.7%	-1.0%	x	3.4%	-16.0%	-18.1%
CC1(C)CC(=S)Nc2ccccc2S1	-5.3%	-6.3%	-100.0*	-6.7%	-6.8%	-3.8%
CN(C1=C(N2CCOCC2)C(=O)c2ccccc2C1=O)c1ccccc1	-3.4%	-12.0%	7.1	-4.2%	u	u
COc1cc(/C=C2\SC(=N)N(c3ccc(F)cc3)C2=O)ccc1O	-6.0%	u	x	-6.0%	u	u
Cc1oc2c(c1C(=O)Nc1cccc3ccccc13)CCCC2	-2.3%	0.8%	20.8	5.7%	u	-19.7%
Cc1ccc2nc(NCc3ccccc3)[nH]c2c1	-2.7%	-5.1%	-103.2*	-6.4%	-11.8%	-18.4%
CC(C)CN(C(=O)CN1CCN(c2ccccc2O)CC1)c1c(N)n(CC(C)C)c(=O)[nH]c1=O	1.8%	-5.1%	-86.1*	3.7%	-6.7%	4.5%
CC(=O)Cc1nsc(NC(=O)c2ccccc2Cl)n1	0.9%	-11.8%	x	2.4%	-3.2%	-7.1%
O=C(N/N=C/c1c(O)ccc2ccccc12)c1cccc(C(F)(F)F)c1	-5.8%	u	-93.0*	-4.7%	u	8.91µM*[quencher]
Cc1nn2c(=O)cc(COC(=O)c3ccc(NC(=O)C4CCCCC4)cc3)nc2s1	-2.3%	-1.4%	x	-11.3%	1.7%	0.1%
COc1cccc(CNC(=O)CCC2CCCN(Cc3ccc4c(c3)CCO4)C2)c1 (stereo not given)	-3.6%	-2.1%	x	1.1%	0.1%	1.1%
COc1ccc(N/N=C(\C=N\O)C(=O)c2ccc(OC)cc2)cc1	-4.2%	15.6%	-112.1*	5.2%	12.6µM*	u
COc1ccccc1NC1=C(Cl)C(=O)N(c2ccccc2)C1=O	-1.0%	-5.9%	-113.8*	0.0%	u	-21.9%
CCOC(=O)c1cc2n(c1/N=C/N(C)C)-c1ccccc1C2=O	0.9%	25.1µM*	-25.6	6.4%	25.1µM*	u
C=CCc1cccc(CNc2nc3ccccc3n2CC)c1O	-1.7%	14.0%	-0.2	-17.6%	-17.5%	17.8µM*[quencher]
CC1C/C(=C/c2ccccn2)C(=O)/C(=C/c2ccccn2)C1 (stereo not given)	1.1%	8.91µM*	x	-7.1%	10µM*	-13.8%
COc1ccccc1C(=O)Nc1c(C(=O)N2CCN(c3ccc(F)cc3)CC2)oc2ccccc12	-0.9%	2.3%	x	7.6%	u	u
CS(=O)(=O)c1ccc(S(=O)CC(=O)Oc2ccc(Cl)cc2)c([N+](=O)[O-])c1 (stereo not given)	-4.8%	u	x	-5.3%	3.55µM*	-25.5%
CCOC(=O)c1ccc(NC(=O)Nc2ccc3c4c(cccc24)C(=O)N3CC)cc1	1.4%	-13.1%	u	-9.2%	u	3.16µM*[quencher]
CCC(CC)C(=O)Nc1cc([N+](=O)[O-])ccc1Cl	0.7%	5.8%	-116.4*	4.9%	4.6%	-2.9%
CN(C)c1ccc(/C=C2\N=C(c3ccc(Cl)c([N+](=O)[O-])c3)NC2=O)cc1	4.8%	-15.0%	x	6.4%	0.891µM*	u
O=C1CS/C(=N/N=C/c2ccccc2OS(=O)(=O)c2ccccc2)N1	-2.0%	8.1%	u	-6.8%	-9.6%	-16.6%
CCOC(=O)c1cccc(NC(=O)CSc2nc3ccccc3c(=O)n2CCOC)c1	0.4%	-1.4%	u	2.3%	-4.0%	-15.0%
Cc1ccc(N=Cc2cc(Cc3ccccc3Cl)cc([N+](=O)[O-])c2O)c(O)c1	u	u	x	-7.2%	7.94µM*	u
CCC(C)(C)C(=O)Nc1ccc(OC)cc1[N+](=O)[O-]	0.1%	3.1%	130.2	-14.1%	0.9%	-0.2%
SMILES	TexasRed fluor	Tau FP inhib	PNC assembly inh	TRb-SRC2 inh	Tau ThT inhib	Tau fluor cs
CN(Cc1ccccc1)C(=O)c1nc2ccccn2c1CNCCn1cccn1	-2.6%	-2.4%	x	-0.3%	-14.2%	-7.6%
O=C(NCCCNCCCNC(=O)c1ccc(/C=N/O)nc1)c1ccc(/C=N/O)nc1	-1.4%	-0.9%	x	3.4%	x	-10.7%
C=CCN1C(=O)C(CC(=O)O)SC1=Nc1ccc(N=Nc2ccccc2)cc1 (stereo not given)	-3.5%	6.5%	x	-2.3%	11.2µM*	-16.0%
NS(=O)(=O)c1ccc(N/N=C/c2cn(-c3ccccc3)nc2-c2ccccc2)c([N+](=O)[O-])c1	2.7%	3.7%	x	5.5%	15.8µM*	17.8µM*[quencher]
CCN(CC)S(=O)(=O)c1ccc(NC2CCCc3ccccc32)nc1 (stereo not given)	1.8%	5.4%	-100.0*	10.6%	-6.2%	-6.8%
CN(C)c1ccc(/C=C/C(=O)c2c(O)c3ccccc3oc2=O)cc1	9.1%	u	x	20.4%	x	0.708µM*[fluorescent]
COc1ccc(Cl)cc1Nc1nc(-c2sc(NC(=O)C(C)(C)C)nc2C)cs1	-2.1%	u	u	-11.0%	u	u
CCC(=O)NCCNc1ccc([N+](=O)[O-])cn1	-6.5%	2.3%	-80.7*	0.2%	-1.6%	0.9%
O=[N+]([O-])c1ccc(-c2csc(Nc3ccccc3)[n+]2Cc2ccccc2)cc1	u	7.4%	10.6	u	2.0%	1.3%
C=CCn1c(=O)/c(=C2/Sc3cc(OC)ccc3N2C)s/c1=C1\C(=O)N(CC)C(=S)N1C	-1.0%	19.5%	x	-4.5%	10µM*	-19.8%
Cc1ccc(/C=N/NC(=O)c2ccc(Br)o2)s1	-0.5%	4.1%	-97.9*	6.4%	-14.3%	1.3%
COc1ccccc1CCNC(=O)Nc1cccc([N+](=O)[O-])c1	-5.2%	-2.1%	x	-2.9%	-15.2%	u
CSc1ccc(-c2nc(CN(C)C3CCOC3)c(C)o2)cc1 (stereo not given)	0.7%	-1.6%	x	3.6%	-11.9%	-5.0%
COC/C=C/C1=CC2=CC(=O)C(C)(OC(=O)c3cnc4ccccc4n3)C(=O)C2=CN1Cc1ccc(OC)cc1 (stereo not given)	-3.9%[11.2 µM]	u	x	0.1%[11.2 µM]	12.6µM*	u
CCC(=O)N1CCN(c2ccc(NC(=O)c3ccc([N+](=O)[O-])o3)cc2Cl)CC1	1.8%	3.4%	x	0.9%	11.2µM*	u
Cc1nc2ccc(NC(=O)N3CCCCC3)cc2nc1C	-1.9%	-3.7%	u	1.1%	-15.9%	-4.6%
COc1cc(NC(=S)NC(=O)c2cc(C)cc(C)c2)ccc1NC(=O)c1cccs1	-3.1%	-12.6%	12.5	0.1%	u	-23.1%
O=C(C1CCN(S(=O)(=O)c2ccc(Cl)cc2)CC1)N1CCOCC1	-2.0%	2.1%	u	-1.8%	5.8%	1.2%
